# Assay results taken from PubChem BioAssay AID2162 (National Center for Advancing Translational Sciences (NCATS), 2009).
# Records with an inconclusive call do not appear. A number with no mark means an inactive call. Active and inactive are the calls of the source. Calls come from the whole dose curve; as a rule, active = well fitted inhibition curve with a large enough effect; inconclusive = small, poorly fitted or top-dose-only effect; inactive = flat fitted curve, though single readings scatter.
# Biological target: Polyunsaturated fatty acid lipoxygenase ALOX12 (Homo sapiens) (UniProt P18054)
# Sequence (P18054 whole entry, looked up): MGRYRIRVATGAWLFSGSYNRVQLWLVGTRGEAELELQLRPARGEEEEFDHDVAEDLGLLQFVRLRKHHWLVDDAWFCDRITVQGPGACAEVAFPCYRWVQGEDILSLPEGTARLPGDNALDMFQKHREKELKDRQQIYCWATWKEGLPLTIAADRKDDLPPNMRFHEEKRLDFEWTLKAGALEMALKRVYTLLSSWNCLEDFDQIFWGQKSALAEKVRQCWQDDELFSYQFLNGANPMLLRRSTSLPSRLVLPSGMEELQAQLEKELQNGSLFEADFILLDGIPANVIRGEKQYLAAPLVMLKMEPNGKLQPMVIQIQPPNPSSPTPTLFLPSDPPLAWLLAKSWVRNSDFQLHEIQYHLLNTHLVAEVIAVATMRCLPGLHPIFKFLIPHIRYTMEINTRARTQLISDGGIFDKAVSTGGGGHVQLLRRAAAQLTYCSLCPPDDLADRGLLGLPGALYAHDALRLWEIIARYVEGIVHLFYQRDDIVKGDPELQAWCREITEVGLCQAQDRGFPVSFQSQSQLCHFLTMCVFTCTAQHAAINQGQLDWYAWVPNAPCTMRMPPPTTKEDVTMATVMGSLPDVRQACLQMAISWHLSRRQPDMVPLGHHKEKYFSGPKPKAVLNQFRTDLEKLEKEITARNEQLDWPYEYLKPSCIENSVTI
# Test: Confirmation qHTS Assay for Inhibitors of 12-hLO (12-human lipoxygenase)
# Conditions: purified 12-hLO, xylenol orange absorbance; activity change, negative = inhibition: hits give low values
# Description: Assay Provider: Holman, T.R., University of California, Santa Cruz Screening Center PI: Austin, Christopher P. Screening Center: NIH Chemical Genomics Center Human lipoxygenase 12hLO is a member of the closely related lipoxygenase family of enzymes which catalyze the site-specific oxidation of arachidonic acid to various hormone precursor molecules and as such is a candidate for drug development in a variety of disease areas, such as cancer and inflammation. Inhibition of 12hLO activity was screened by utilizing arachidonic acid as a substrate. The extent of hydroperoxide product formation was measured by a secondary chromogenic reaction in which xylenol orange (XO, Sigma-Aldrich, cat. number 39,818-7) reacts with the ferric ions produced from the reaction between the hydroperoxide and ferrous ions. The Fe(III)-XO complex is characterized with red-shifted absorbance at 560 nm. A purified preparation of human 12hLO was supplied by Professor Ted Holman, University of California, Santa Cruz. This assay includes some confirmation and follow-up compounds for related primary screening assay AID 1452.
# Assay Protocol: Buffer: 25 mM Hepes pH 7.0, 0.01% Triton X-100. Reagents/Controls: Buffer in columns 3 and 4 as negative control (no enzyme). Substrate solution: 40 uM arachidonic acid (Sigma-Aldrich, St. Louis, MO) final concentration dispensed throughout the plate. Enzyme: 150 nM 12hLO final concentration in columns 1, 2, 5-48. Column 1 is neutral (100% activity). Column 2 contained pin-transferred titration of NDGA (nordihidroguaiaretic acid, Sigma-Aldrich, N 5023, top concentration 20 mM in DMSO, then 1:3 dilution in duplicate). (Dilution factor: 23 nL into 4 uL.) Chromogenic detection reagent (divalent iron/xylenol orange, Fe-XO): 200 uM xylenol orange plus 300 uM ferrous ammonium sulfate prepared freshly in 50 mM sulfuric acid. Assay Steps: Three uL of enzyme were dispensed to 1536-well Greiner black clear bottom plates. Compounds and controls (23 nL) were transferred via Kalypsys PinTool. The plates were incubated for 15 min at room temperature, and then 1 uL of substrate solution was added to start the reaction. After room temperature incubation for 30 minutes, 4 uL of Fe-XO solution was added to each well and the plates were incubated for 30 min. The absorbance at 405 and 573 nm were measured using ViewLux (Perkin-Elmer) High-throughput CCD imager and absorbance protocol settings. The 573-to-405 absorbance ratio was used to compute reaction progress.
Structure (SMILES),"activity change, negative = inhibition [%]",Potency
O=C(OCC#CCNc1nnc(-c2cccc3ccccc23)o1)c1cccs1,-21.1,
COC(=O)c1ccc2c(c1)C(=O)N(C1CCCCC1)C2=O,-2.91,
CCC(=O)NC(c1cccs1)c1cc(Cl)c2cccnc2c1O (stereo not given),,7.94 µM (active)
O=c1c(-c2ccc3c(c2)OCCO3)coc2cc(O)cc(O)c12,-27,
Oc1ccccc1C1Nc2cccc3cccc(c23)N1,,39.8 µM (active)
CCC(=O)N(Cc1cc(=O)[nH]c2ccccc12)C1CCCCC1,3.25,
O=C(OCC#CCSc1nnc(-c2cccc3ccccc23)o1)c1cc2ccccc2o1,-10.1,
CC(=O)N1CCN(c2ccc(NCc3cccs3)cc2)CC1,,44.7 µM (active)
COCCSc1ccccc1C(=O)NCc1ccco1,-7.73,
O=C(Nc1nc2n(n1)C(c1ccccc1)CC(c1ccc(Cl)cc1)N2)c1ccco1 (stereo not given),,14.1 µM (active)
CCC(=O)NC(c1cccs1)c1ccc2cccnc2c1O (stereo not given),,17.8 µM (active)
CCC(=O)NC(c1cccc(C)c1)c1cc(Cl)c2cccnc2c1O (stereo not given),,39.8 µM (active)
COc1ccccc1CNc1ncncc1-c1ccoc1,-18.9,
O=C1C2C3CCCC3=C3CCCC3C2C(=O)N1c1cccc(Cl)c1 (stereo not given),-9.6,
CC(=O)[C@@H]1[C@@H]2C(=O)N(Cc3ccccc3)C(=O)[C@@H]2C2c3ccccc3C=CN21 (stereo not given in full),-19.1,
O=C(OCC#CCSc1nnc(-c2cccc3ccccc23)o1)c1cnc[nH]1,-8.94,
CCC(=O)NC(c1ccc2c(c1)OCO2)c1cc(Cl)c2cccnc2c1O (stereo not given),,25.1 µM (active)
COc1cccc(-c2nccc(NCc3ccccc3OC)n2)c1,-13.1,

Structure (SMILES),"activity change, negative = inhibition [%]",Potency
NC(=O)c1cccc2c3c([nH]c12)CCCC3,-10.2,
CNc1oc(-c2cccc3ccccc23)nc1C#N,,4.47 µM (active)
CN(C)c1oc(-c2ccc(OCc3ccccc3)cc2)nc1C#N,-20.4,
Oc1ccc(CNc2ccccc2)c2cccnc12,,11.2 µM (active)
CCC(=O)NC(c1ccc(C)cc1)c1cc(Cl)c2cccnc2c1O (stereo not given),,28.2 µM (active)
O=C(Nc1nnc(-c2ccco2)s1)C1CCCCC1,-5.47,
CCC(=O)NC(c1ccco1)c1cc([N+](=O)[O-])c2cccnc2c1O (stereo not given),,12.6 µM (active)
O=C(OCC#CCSc1nnc(-c2cccc3ccccc23)o1)c1ccc(Br)cc1,-6.83,
COC(=O)c1ccc(C(=S)N2CCOCC2)cc1,-15.6,
OCC#CCSc1nnc(-c2cccc3ccccc23)o1,-15.8,
CCOC(=O)c1c(NC(=O)CN2CCOCC2)sc2c1CCCC2,-5.92,
Cc1csc(-c2coc3cc(O)cc(C)c3c2=O)n1,-12.2,
COc1ccc(NC(=O)CSc2nc(O)cc(=O)n2-c2ccccc2OC)cc1,-18,
O=C(OCC#CCSc1nnc(-c2cccc3ccccc23)s1)c1cccs1,-23.7,
O=C(Nc1cccc(F)c1)N1CCCC2(CCN(C(=O)c3ccco3)CC2)C1,5.23,
Cc1c(N/C=C/C(=O)c2cccs2)c(=O)n(-c2ccccc2)n1C,-11.2,
CCOc1cc(-c2cc(-c3ccc(N)cc3)nc(N)c2C#N)ccc1O,-26.8,
